Columns and labels:
Experiment in all cases: PBM binding z-score (relative to random genomic background probes); higher = stronger binding; sequences stand for … in GC…GCGATTGACAGCGTAGAATGAAGG
[1] = system: FXR:RXRa (NR concentration 270 nM, RXRa partner concentration 90 nM)
Outline: (§1)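 The probes on custom Agilent 4×180K protein-binding microarrays were double-stranded, with 34-nt variable regions bearing direct-repeat seeds, single-nucleotide variants, half-site ablations and random human genomic background sequences. Incubation lasted 1 h with ligand-free nuclear receptor dimers in PBS pH 7.4, 2% milk, 0.02% Triton X-100, 1 mM DTT, 0.2 mg/mL BSA and 0.4 mg/ml salmon testes DNA. Antibodies against each partner (one per run) detected bound dimers, and fluorescence scans were regression-normalized. Binding z-scores take the random background probes as reference.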

[2] = system: LXRa:RXRa (NR concentration 270 nM, RXRa partner concentration 90 nM)
Outline: as §1

[3] = system: LXRa homodimer (NR concentration 270 nM)
Outline: as §1

[4] = system: LXRb:RXRa (NR concentration 270 nM, RXRa partner concentration 90 nM)
Outline: as §1

[5] = system: LXRb homodimer (NR concentration 270 nM)
Outline: as §1

[6] = system: PPARa:RXRa (NR concentration 270 nM, RXRa partner concentration 90 nM)
Outline: as §1

[7] = system: PPARg:RXRa (NR concentration 180 nM, RXRa partner concentration 90 nM)
Outline: as §1

[8] = system: PPARg:RXRa 270nM:90nM, anti-RXR (NR concentration 270 nM, RXRa partner concentration 90 nM)
Outline: as §1

[9] = system: PPARg:RXRa 30nM:10nM, anti-RXR (NR concentration 30 nM, RXRa partner concentration 10 nM)
Outline: as §1

[10] = system: PPARg:RXRa 90nM:30nM, anti-RXR (NR concentration 90 nM, RXRa partner concentration 30 nM)
Outline: as §1

[11] = system: PPARg:RXRa DBDmut IVT, anti-RXR (DBD mutation: RXRa K156A/R161A, NR concentration 270 nM, RXRa partner concentration 90 nM)
Outline: as §1

[12] = system: PPARg:RXRa IVT, anti-PPARg (NR concentration 270 nM, RXRa partner concentration 90 nM)
Outline: as §1

[13] = system: PPARg DBDmut:RXRa IVT, anti-PPARg (DBD mutation: PPARg1 K132A/R137A, NR concentration 270 nM, RXRa partner concentration 90 nM)
Outline: as §1

[14] = system: PPARg DBDmut IVT, anti-PPARg (DBD mutation: PPARg1 K132A/R137A, NR concentration 270 nM)
Outline: as §1

[15] = system: PPARg homodimer (NR concentration 180 nM)
Outline: as §1

[16] = system: PXR:RXRa (NR concentration 270 nM, RXRa partner concentration 90 nM)
Outline: as §1

[17] = system: PXR homodimer (NR concentration 270 nM)
Outline: as §1

[18] = system: RARa:RXR (NR concentration 270 nM, RXRa partner concentration 90 nM)
Outline: as §1

[19] = system: RARa homodimer (NR concentration 270 nM)
Outline: as §1

[20] = system: RARb:RXRa (NR concentration 270 nM, RXRa partner concentration 90 nM)
Outline: as §1

Row | Sequence | PBM binding z-score [1] | PBM binding z-score [2] | PBM binding z-score [3] | PBM binding z-score [4] | PBM binding z-score [5] | PBM binding z-score [6] | PBM binding z-score [7] | PBM binding z-score [8] | PBM binding z-score [9] | PBM binding z-score [10] | PBM binding z-score [11] | PBM binding z-score [12] | PBM binding z-score [13] | PBM binding z-score [14] | PBM binding z-score [15] | PBM binding z-score [16] | PBM binding z-score [17] | PBM binding z-score [18] | PBM binding z-score [19] | PBM binding z-score [20]
1 | CGAACTAGGTCATTGACTGGACAGTGAATAGTAA | 4.77 | 2.75 | 0.235 | 1.83 | -0.381 | 4.74 | 7.36 | 6.43 | 3.34 | 5.78 | 8.06 | 8.06 | 5.21 | 5.65 | 0.956 | 0.89 | 0.0623 | 1.78 | 0.262 | 3.52
2 | CCTACTGGGCCACCAAAGGTCATTGATTCAGTGA | 3.72 | 5.73 | 6.47 | 4.95 | 0.575 | 4.69 | 5 | 5.44 | 2.81 | 4.94 | 5.36 | 5.74 | 1.31 | 0.0425 | 4.38 | 5.69 | 2.75 | 6.23 | 2.56 | 4
3 | AGAATGAGGTTATTAAGCTCAGGGAATTGCGGTC | 1.57 | 1.14 | -0.316 | 0.747 | -0.299 | 2.6 | 0.995 | 1.26 | -0.0679 | 0.636 | 2.58 | 1.95 | 0.589 | 0.126 | -0.0657 | 0.757 | -0.286 | 0.948 | -0.655 | 1.09
4 | GCGACTGGGACAAAGCAGGTTACCATAAGGTTGG | -0.198 | -0.314 | -0.305 | -0.479 | -0.971 | 0.611 | 0.76 | 0.524 | -0.332 | -0.0419 | 2.44 | 1.83 | -0.413 | -1.3 | 0.0292 | 0.0506 | -0.224 | 0.493 | -0.37 | 0.0729
5 | CAACCTAGGTCAAAGGTCAAAGTCGAGCCAACCA | 8.61 | 7.41 | 5.72 | 7.42 | 3.03 | 7.49 | 12.5 | 10.1 | 10.9 | 11.3 | 5.72 | 7.45 | 2.7 | 1.79 | 4.67 | 7.39 | 1.35 | 8.88 | 2.65 | 5.83
6 | CCGACTGGGGCTAAGGTTACCATACTCAGTACGA | 0.144 | 0.0677 | -0.428 | 0.815 | -0.943 | 2.71 | 5.47 | 5.55 | 4.41 | 5.78 | 0.598 | 2.11 | -0.549 | -0.925 | 0.343 | 0.473 | -0.328 | 1.12 | -0.0476 | 1.12
7 | TCAGACAGTTGAAGGTAACTCAGGTACGCAGTCG | 0.761 | 1.54 | 0.0812 | 0.579 | -0.363 | 1 | 0.579 | 2.27 | 3.99 | 3.4 | 2.22 | 0.0381 | -0.122 | -0.183 | 0.684 | 0.701 | 0.165 | 0.843 | -0.196 | 0.547
8 | TCTTTTAGATCAAGCAGGTTAAGAAAGCCTGAGT | 0.715 | 0.67 | -0.177 | 0.588 | 0.409 | 1.02 | -0.669 | 1.68 | 3.39 | 2.56 | 1.41 | 0.619 | 0.997 | 1.17 | -0.29 | 0.774 | 0.132 | 0.889 | -0.0558 | 0.269
9 | AGAAAGAGGGCAATGAGTTGATAGCACGGGTGGC | 0.593 | 0.892 | 0.104 | 0.387 | 0.472 | 1.55 | 1.23 | 0.938 | 0.0317 | 0.591 | 2.75 | 1.6 | 0.0853 | 0.306 | 0.658 | 1.84 | 4.38 | 0.758 | 0.0375 | 2.46
10 | GGAACGAGGGCATTCGAGTTGATCGCATGGCGAT | 1.56 | 1.88 | -0.524 | 0.182 | -1 | 1.17 | 0.585 | 0.552 | -0.63 | 0.176 | 3.31 | 1.97 | -0.808 | -0.537 | -0.069 | 3.96 | 1.47 | 0.882 | -1.16 | 1.68
11 | ACAGACATGTGAGTGAAGGTAACTCAGCTGGACG | -0.28 | -0.449 | -0.659 | -0.669 | -0.436 | -0.3 | 0.817 | -0.286 | -0.111 | 0.163 | -0.459 | -0.467 | -0.0972 | -0.0853 | -0.419 | -0.554 | -0.383 | -0.531 | -0.221 | -0.157
12 | ATCTCTAGGTAAGACTCAGTTCCGTGAAGAACGC | 0.132 | 0.397 | 0.225 | 0.111 | 0.896 | -0.155 | -0.0539 | 0.0133 | -0.0195 | 0.0962 | 1.81 | 0.672 | -0.309 | 0.647 | 0.0237 | 0.093 | 0.39 | -0.00835 | 0.872 | -0.0314
13 | TCATATAGGTAAAGGCTAGGTGAAAGTCCGATCT | 1.01 | 0.707 | -0.194 | 0.441 | -0.41 | 1.71 | 1.18 | 2.39 | 3.57 | 2.98 | 3.97 | 3.25 | 0.56 | 1.28 | 0.619 | 0.508 | 0.058 | 1.09 | 1.15 | 0.844
14 | TCTATTAGTCGATTAGGGCAACCGAAACAGCGGA | 0.523 | 0.509 | 0.385 | 0.608 | 0.293 | 0.759 | 0.292 | 2.12 | 3.61 | 2.99 | 2.06 | 1.15 | 1.13 | 0.942 | 0.0705 | 0.419 | -0.106 | 0.574 | 0.642 | 0.697
15 | AGAATGAGGTTGTACGTAGATCAGGGAAGAAAGT | -0.0554 | 0.156 | 0.00374 | 0.364 | 0.0497 | 0.574 | 0.188 | 0.124 | 0.21 | 0.207 | -0.0167 | 0.566 | 0.8 | 0.199 | 0.226 | 0.252 | 0.629 | 0.411 | 0.476 | 0.142
